Drawing on PubChem BioAssay (NCI), this text covers growth for 13 compounds.

Compounds without any hit were thinned out: in the full panel of roughly 83,000, 20% have a hit.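 Growth was measured after 48 h exposure to one concentration of compound in 96-well plates. Values under 10 count as active.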 Unmarked numbers belong to inactive results. Active and inactive are the calls of the source.

Among the test systems are NCI-H23 lung; NCI-H226 lung; NCI-H322M lung; HOP-62 NSCLC; NCI-H460 lung; HOP-92 NSCLC; NCI-H522 lung; A549/ATCC NSCLC; 786-0 renal; COLO 205 colon.
Common to all, as to assay: NCI-60 one-dose screen, 48 h (100 = growth as untreated, 0 = no growth, -100 = all killed)
What all share (conditions): 10 µM unless noted

With `CN(C)CCN1C(=O)c2cccc3c(-c4ccc(-c5nc6c7ccccc7c7ccccc7c6[nH]5)cc4)ccc(c23)C1=O`, the growth in the assay with NCI-H23 lung was 109%; in the assay with NCI-H226 lung, 101%; in the assay with NCI-H322M lung it was 114%; in the assay on HOP-62 NSCLC, 106%; in the assay on NCI-H460 lung it was 111%; in the assay on HOP-92 NSCLC, 71.3%. In addition, the growth was 94.2% in the assay on NCI-H522 lung, 90.4% in the assay on A549/ATCC NSCLC, 18.2% with 786-0 renal and 105% in the assay on COLO 205 colon.
Turning to `O=C1c2ccccc2C(=O)c2cc(Cn3cc[n+](Cc4ccc5ccccc5c4)c3)ccc21`, the growth with NCI-H23 lung is 75.6%; in the assay with NCI-H226 lung, 83.3%; with NCI-H322M lung it was 91%; in the assay with HOP-62 NSCLC it was 107%; in the assay on NCI-H460 lung, 94%; in the assay on HOP-92 NSCLC it was 47.8%. Also, the growth in the assay on NCI-H522 lung was 38.9%; in the assay with A549/ATCC NSCLC, 110%; in the assay on 786-0 renal, 98.8%; in the assay on COLO 205 colon, 58.6%.
On to `C=C1C(=O)O[C@H]2[C@H]1CC/C(COC(=O)/C=C\C(=O)NCc1ccc(Cn3c(=O)sn(-c4ccc(Cl)cc4)c3=O)cc1)=C\CC[C@@]1(C)O[C@@H]21`, for which the growth with NCI-H23 lung is -63.6% (active); in the assay with NCI-H226 lung, -58.9% (active); in the assay with NCI-H322M lung, -18.5% (active); in the assay on HOP-62 NSCLC, -34.7% (active); in the assay on NCI-H460 lung, -73.2% (active); in the assay with HOP-92 NSCLC it was -66.7% (active). The growth with NCI-H522 lung is -55.9% (active); in the assay with A549/ATCC NSCLC, -43.7% (active); in the assay on 786-0 renal, -82.5% (active); with COLO 205 colon it was -45% (active).
On to `COc1cc2c(O)n(CCCn3ccnc3)c3c4cnc5cccc(c(=O)c3c2cc1OC)c54`, for which the growth in the assay with NCI-H23 lung was 38.8%; in the assay with NCI-H226 lung, 41.8%; in the assay with NCI-H322M lung it was 77.9%; with HOP-62 NSCLC, 13.1%; with NCI-H460 lung, 6.78% (active); in the assay with HOP-92 NSCLC, 28%. The growth in the assay on NCI-H522 lung was 18.7%; with A549/ATCC NSCLC, 35.6%; with 786-0 renal it was 7.01% (active); in the assay with COLO 205 colon it was 33.1%.
As to `COc1cccc(-c2cnco2)c1OCc1c(C)c(COc2c(OC)cccc2-c2cnco2)c(C)c(COc2c(OC)cccc2-c2cnco2)c1C`, the growth is 71.5% in the assay on NCI-H23 lung; 21.8% with NCI-H226 lung; 70.7% in the assay on NCI-H322M lung; 42.1% in the assay on HOP-62 NSCLC; 52.2% in the assay with NCI-H460 lung; -6.35% (active) in the assay with HOP-92 NSCLC. Moreover, the growth in the assay with NCI-H522 lung was 33.9%; in the assay with A549/ATCC NSCLC, 51.8%; with 786-0 renal it was 2.94% (active); in the assay on COLO 205 colon it was 83.4%.
For the compound `Cc1cc(C)on1`, the growth with NCI-H23 lung was 109%; in the assay on NCI-H226 lung it was 103%; with NCI-H322M lung, 111%; in the assay on HOP-62 NSCLC it was 111%; with NCI-H460 lung, 116%; with HOP-92 NSCLC it was 89.3%. Further, the growth is 107% in the assay on NCI-H522 lung, 97.9% with A549/ATCC NSCLC, 101% in the assay on 786-0 renal and 112% in the assay on COLO 205 colon.
On to `COc1cc2oc(-c3cccc(C(=O)Nc4ccc(C)cc4)c3)cc(=O)c2c(OC)c1OC`, for which the growth was 44.6% in the assay with NCI-H23 lung; 62.5% in the assay with NCI-H226 lung; 51.1% in the assay on NCI-H322M lung; 22.1% in the assay on HOP-62 NSCLC; 24.9% in the assay on NCI-H460 lung; 22% in the assay on HOP-92 NSCLC. For the same compound, the growth with NCI-H522 lung is 6.72% (active); in the assay with A549/ATCC NSCLC it was 33.8%; in the assay on 786-0 renal, 22.1%; in the assay on COLO 205 colon, 1.73% (active).
As to `O=C(/C=C/c1ccccc1)c1ccc2ccccc2c1`, the growth with NCI-H23 lung was 92.1%; in the assay on NCI-H226 lung it was 98.5%; in the assay with NCI-H322M lung it was 99.8%; with HOP-62 NSCLC, 96.5%; in the assay with NCI-H460 lung, 110%; in the assay with HOP-92 NSCLC it was 94.6%. Also, the growth is -3.88% (active) in the assay on NCI-H522 lung, 96.3% in the assay with A549/ATCC NSCLC, 90.8% with 786-0 renal and 38.3% with COLO 205 colon.
Regarding `CC(=O)c1sc(-c2ccccc2)cc1N`, the growth in the assay on NCI-H23 lung is 101%; in the assay with NCI-H226 lung it was 96.6%; with NCI-H322M lung, 96.9%; in the assay on HOP-62 NSCLC it was 94.4%; in the assay with NCI-H460 lung, 102%; in the assay on HOP-92 NSCLC it was 97.7%. In addition, the growth was 72.5% in the assay on NCI-H522 lung, 76% in the assay with A549/ATCC NSCLC, 92.7% with 786-0 renal and 109% in the assay on COLO 205 colon.
For the compound `CCCCCCNC(=O)c1cc(NCc2cc(O)ccc2O)ccc1O`, the growth in the assay on NCI-H23 lung is 87.5%; in the assay on NCI-H226 lung, 92.3%; in the assay on NCI-H322M lung, 89.2%; with HOP-62 NSCLC, 70.9%; with NCI-H460 lung, 94.5%; in the assay with HOP-92 NSCLC, 24%. Besides, the growth in the assay with NCI-H522 lung is -62.3% (active); in the assay on A549/ATCC NSCLC it was 70.5%; with 786-0 renal, 45.9%; in the assay with COLO 205 colon it was 96.9%.
Consider `CNC=O`, for which the growth in the assay on NCI-H23 lung was 85.7%; in the assay on NCI-H226 lung, 102%; in the assay on NCI-H322M lung, 97.5%; in the assay on HOP-62 NSCLC it was 107%; in the assay with NCI-H460 lung, 101%; in the assay with HOP-92 NSCLC, 92%. The growth in the assay on NCI-H522 lung was 94.9%; with A549/ATCC NSCLC, 88.8%; in the assay on 786-0 renal, 102%; in the assay with COLO 205 colon, 97.7%.
Consider `CCN(CC)CCOc1ccc(/C(=C(\C)c2ccc(OC)c(F)c2)c2ccc(Cl)cc2)cc1`, for which the growth is 80.8% in the assay on NCI-H23 lung; 102% in the assay on NCI-H226 lung; 85.1% with NCI-H322M lung; 78.5% in the assay on HOP-62 NSCLC; 61.1% in the assay with NCI-H460 lung; 82% in the assay on HOP-92 NSCLC. For the same compound, the growth was 86.1% in the assay on NCI-H522 lung, 59.7% in the assay with A549/ATCC NSCLC, 68.2% in the assay on 786-0 renal and 42.2% with COLO 205 colon.
As to `CO/C(=C1/NC(=O)C(Cc2ccc(O)c(Br)c2)N(C)C(=O)C(C)NC(=O)CCC/C=C(\C)CCC(C)OC1=O)c1ccccc1` (stereo not given), the growth with NCI-H23 lung was 25.1%; in the assay on NCI-H226 lung, -33.9% (active); with NCI-H322M lung, -34.3% (active); in the assay on HOP-62 NSCLC it was -19.7% (active); in the assay on NCI-H460 lung, -22.1% (active); in the assay with HOP-92 NSCLC it was -53.9% (active). The growth with NCI-H522 lung was -61.1% (active); in the assay with A549/ATCC NSCLC it was -49.5% (active); in the assay with 786-0 renal, -35.6% (active); in the assay with COLO 205 colon it was 7.23% (active).
